This note sets out measurements from PubChem BioAssay (NCATS).

Several values for one entry are separate records, joined by “and”; a condition that tells them apart may be missing. Equal entries are not always repeated. Records with an inconclusive call do not appear. Activity calls are given as the source filed them. Unless noted, calls follow the shape of the dose curve; as a rule, active = well fitted curve in the direction sought with a large enough effect; inconclusive = small, poorly fitted or top-dose-only effect, or another doubt; inactive = no such curve, though single readings can be large; an effect the other way counts as inactive or inconclusive.

Test [1] is described as follows: Natriuretic polypeptide receptor (hNpr1) antagonism - Pilot counterscreen GloSensor control cell line (AID 1347045; calls by dose curve; also: potency is read from the fitted curve at half-maximal effect). In a few lines:
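The SNP-driven cGMP luminescence signal (50 uM, 20 min, room temperature) was measured in GloSensor HEK293 control cells. Compounds were tested as a LOPAC titration series and preincubated for 30-50 min.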
(In general: Counterscreens check selectivity or assay interference.)

The target of test [2] is Atrial natriuretic peptide receptor 2 (Homo sapiens) (UniProt P20594). The test is described as follows: Natriuretic polypeptide receptor (hNpr2) antagonism - Pilot subtype selectivity assay (AID 1347050; calls by dose curve; also: potency is read from the fitted curve at half-maximal effect). In a few lines:
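Read-out: GloSensor luminescence (CCD imager), baseline vs post-stimulation. HEK293 cells expressing hNpr2; compounds pre-incubated 30-50 min at ambient temperature; hNppC 1 nM final, 20 min.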

The nature of test [3]: NS1 protein of Zika virus - qHTS assay to identify small molecule inhibitors in human HEK 293 cells (AID 1347053). Also: nearly all actives have a fitted effect of over 55% in size. Also: potency is read from the fitted curve at half-maximal effect. The essentials: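 Readout was TR-FRET using paired anti-NS1 antibodies after 24 h infection of HEK 293 cells with ZIKV MR766 (MOI = 0.5). Compound preceded virus by 1 h; reduced signal reflects lower NS1 expression.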
In general terms: In qHTS, concentration-response curves come from the screen itself.

For test [4], the target named is T1, Tyrosine-protein phosphatase non-receptor type substrate 1 (Homo sapiens) + Leukocyte surface antigen CD47 (Homo sapiens) (UniProt P78324+Q08722). Briefly: CD47-SIRPalpha protein protein interaction - Alpha assay qHTS validation (AID 1347059).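 Also: bead proximity luminescence from CD47 binding SIRPalpha after compound preincubation with SIRPalpha.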 Also: potency is read from the fitted curve at half-maximal effect. In a few lines:
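In PBS (pH 7.4) with 0.05% IGEPAL CA-630, compound is preincubated with biotin-Avi-SIRPalpha ectodomain before His-CD47 ectodomain and affinity beads are added. Light-protected room-temperature incubations; AlphaScreen readout.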

The target of test [5] is Parathyroid hormone/parathyroid hormone-related peptide receptor (Homo sapiens) (UniProt Q03431). Briefly: qHTS for PTHR1 Agonists: Optimization Screen against the NCGC LOPAC library (AID 1347079).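 Also: GloSensor cAMP luminescence in HEK-293 GP2 cells expressing human PTHR1 with IBMX.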 The essentials: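 Signal increase flags agonism. GP2 cells, derived from HEK-293, express human PTHR1 and a GloSensor cAMP construct.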
Parathyroid hormone/parathyroid hormone-related peptide receptor (Homo sapiens), sequence (Q03431 whole entry, looked up): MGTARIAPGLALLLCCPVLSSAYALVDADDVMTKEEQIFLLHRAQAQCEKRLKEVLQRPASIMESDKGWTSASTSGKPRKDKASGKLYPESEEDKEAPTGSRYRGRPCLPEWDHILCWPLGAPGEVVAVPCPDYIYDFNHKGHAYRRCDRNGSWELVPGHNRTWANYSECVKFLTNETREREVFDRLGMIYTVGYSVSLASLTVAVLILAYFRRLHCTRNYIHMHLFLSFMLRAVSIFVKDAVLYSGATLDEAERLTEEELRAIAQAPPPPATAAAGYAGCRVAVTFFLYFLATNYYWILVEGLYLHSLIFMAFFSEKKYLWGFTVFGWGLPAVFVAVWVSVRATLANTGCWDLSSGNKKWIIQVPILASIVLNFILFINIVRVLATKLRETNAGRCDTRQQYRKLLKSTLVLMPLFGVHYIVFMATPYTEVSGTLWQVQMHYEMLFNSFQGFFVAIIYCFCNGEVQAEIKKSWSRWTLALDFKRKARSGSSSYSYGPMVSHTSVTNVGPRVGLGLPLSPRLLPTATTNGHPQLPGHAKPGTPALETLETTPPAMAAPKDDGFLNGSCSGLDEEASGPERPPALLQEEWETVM
Test [6] in a line: qHTS of pediatric cancer cell lines to identify multiple opportunities for drug repurposing: Primary screen for TC32 cells (AID 1347089). Also: nearly all actives have a fitted effect of over 60% in size. Also: potency is read from the fitted curve at half-maximal effect. In a few lines:
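In the primary qHTS, MIPE compounds were tested at 11 concentrations (0.78 nM to 46 µM) and NPC compounds at 8 (0.59 nM to 46 µM) on TC32 cells for 48 h. CellTiter-Glo luminescence gave viability.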

A short description of test [7]: qHTS of pediatric cancer cell lines to identify multiple opportunities for drug repurposing: Primary screen for DAOY cells (AID 1347090). Also: nearly all actives have a fitted effect of over 55% in size. Also: potency is read from the fitted curve at half-maximal effect. In a few lines:
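Eight- or eleven-point concentration series, 48 h treatment at 37 degrees C in growth media; readout CellTiter-Glo luminescence. Potency and efficacy were taken from the concentration-response curves.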

Test [8] deals with T1, Tyrosine-protein phosphatase non-receptor type substrate 1 (Homo sapiens) + Leukocyte surface antigen CD47 (Homo sapiens). Briefly: CD47-SIRPalpha protein protein interaction - LANCE assay qHTS validation (AID 1347057; active = well fitted curve in the direction sought with a large enough effect in the signal ratio, with a control signal flat, not every such curve was filed as active; the % refers to the signal ratio; also: series mostly up to about 38 µM). In a few lines: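 Inhibition of soluble CD47/SIRPalpha ectodomain association by titrated compounds, measured as 665/615 nm time-resolved FRET ratio after sequential 30 min room-temperature incubations.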
In general terms: Time-resolved FRET reads energy transfer from a long-lived donor to a nearby acceptor.

For test [9] the target is unchanged. Briefly: CD47-SIRPalpha protein protein interaction - HTRF assay qHTS validation (AID 1347058; active = well fitted curve in the direction sought with a large enough effect in the signal ratio, not every such curve was filed as active; the % refers to the signal ratio; also: series mostly up to about 38 µM). In a few lines: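 Soluble extracellular domains (6His-CD47, Avi-tag-biotinylated SIRPalpha) in PBS pH 7.4 with 0.05% IGEPAL CA-630. Compounds were preincubated 30 min at RT with CD47 and anti-His-Eu, then SIRPalpha and SAV-XL665 were added. TR-FRET 665/615 ratio.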

Atrial natriuretic peptide receptor 2 (Homo sapiens), sequence (P20594 whole entry, looked up): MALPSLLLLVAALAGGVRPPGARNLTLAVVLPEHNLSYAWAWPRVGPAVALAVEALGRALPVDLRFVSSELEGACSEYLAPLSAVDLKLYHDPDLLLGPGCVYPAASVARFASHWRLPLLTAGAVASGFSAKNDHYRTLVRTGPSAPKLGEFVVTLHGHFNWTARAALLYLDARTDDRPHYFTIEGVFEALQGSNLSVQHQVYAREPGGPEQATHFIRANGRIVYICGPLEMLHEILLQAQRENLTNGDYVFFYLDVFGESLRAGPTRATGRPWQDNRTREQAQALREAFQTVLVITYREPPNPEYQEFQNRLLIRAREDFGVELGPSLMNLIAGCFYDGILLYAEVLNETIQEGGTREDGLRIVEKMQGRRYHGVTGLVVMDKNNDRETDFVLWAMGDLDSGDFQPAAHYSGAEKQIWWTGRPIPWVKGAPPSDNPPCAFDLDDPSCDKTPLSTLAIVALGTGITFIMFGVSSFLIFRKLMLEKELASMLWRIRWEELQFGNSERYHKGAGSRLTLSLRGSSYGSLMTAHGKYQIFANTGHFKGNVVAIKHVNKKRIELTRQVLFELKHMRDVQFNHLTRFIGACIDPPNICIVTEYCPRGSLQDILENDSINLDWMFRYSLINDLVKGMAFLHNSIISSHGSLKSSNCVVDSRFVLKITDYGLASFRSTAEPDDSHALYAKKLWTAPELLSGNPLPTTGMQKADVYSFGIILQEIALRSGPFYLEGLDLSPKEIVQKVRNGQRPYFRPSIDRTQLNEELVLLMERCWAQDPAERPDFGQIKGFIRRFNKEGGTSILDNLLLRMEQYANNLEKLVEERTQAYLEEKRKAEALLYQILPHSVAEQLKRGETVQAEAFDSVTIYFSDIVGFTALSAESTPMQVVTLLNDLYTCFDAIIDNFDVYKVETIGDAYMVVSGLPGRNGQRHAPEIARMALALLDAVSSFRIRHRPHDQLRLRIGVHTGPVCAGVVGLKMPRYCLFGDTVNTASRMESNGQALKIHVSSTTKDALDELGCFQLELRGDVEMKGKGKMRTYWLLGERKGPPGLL
T1 sequence (P78324 whole entry, looked up, the tested form may be a part): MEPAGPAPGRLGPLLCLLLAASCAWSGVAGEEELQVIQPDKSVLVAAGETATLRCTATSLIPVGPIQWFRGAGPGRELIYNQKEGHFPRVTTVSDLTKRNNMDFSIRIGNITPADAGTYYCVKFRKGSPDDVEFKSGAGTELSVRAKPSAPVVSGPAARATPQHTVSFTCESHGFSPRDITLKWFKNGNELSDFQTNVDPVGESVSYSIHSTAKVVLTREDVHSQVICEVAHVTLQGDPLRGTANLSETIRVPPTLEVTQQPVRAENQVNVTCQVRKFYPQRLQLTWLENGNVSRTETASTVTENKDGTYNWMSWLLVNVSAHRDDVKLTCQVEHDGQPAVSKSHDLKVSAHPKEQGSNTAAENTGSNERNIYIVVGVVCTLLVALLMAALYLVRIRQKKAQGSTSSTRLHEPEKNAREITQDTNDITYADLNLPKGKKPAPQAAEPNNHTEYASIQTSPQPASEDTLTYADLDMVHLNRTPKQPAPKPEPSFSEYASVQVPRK
T1 sequence (Q08722 whole entry, looked up, the tested form may be a part): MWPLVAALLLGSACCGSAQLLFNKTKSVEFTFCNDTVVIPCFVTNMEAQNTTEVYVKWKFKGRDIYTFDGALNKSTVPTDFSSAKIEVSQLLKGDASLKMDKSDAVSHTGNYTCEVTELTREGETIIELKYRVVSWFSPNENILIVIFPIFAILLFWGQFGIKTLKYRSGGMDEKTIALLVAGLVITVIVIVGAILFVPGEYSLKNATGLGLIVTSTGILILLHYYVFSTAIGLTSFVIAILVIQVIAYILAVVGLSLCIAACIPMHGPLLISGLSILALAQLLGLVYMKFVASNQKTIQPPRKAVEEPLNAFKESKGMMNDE

`NC(CO)C(=O)NNCc1ccc(O)c(O)c1O` (stereo unspecified): the Potency result in test [1], in [2], in [3], in test [5], in [6] and in test [7] was “inactive” each time. For the same compound, in [4], the Potency is 13.1 µM (active).
Consider `COc1ccc2c(c1)c(CC(=O)O)c(C)n2C(=O)c1ccc(Cl)cc1`, for which the Potency entry in [1], in test [2], in test [3], in test [4], in [5] and in test [6] was “inactive” in each case. Also, the outcome in test [8] and in test [9] was inactive.
Turning to `CCC1(C)CC(=O)NC1=O` (stereo unspecified), the Potency result in test [1], in test [2], in test [3], in test [4], in [5] and in [6] was “inactive” throughout. In addition, in test [7], the Potency entry was “inactive”. Also, the outcome in [8] and in test [9] was inactive.
In the case of `CCCNCC(O)COc1ccccc1C(=O)CCc1ccccc1` (stereo unspecified), the Potency entry in test [1], in test [2], in test [3], in test [4], in [5] and in test [6] was “inactive” throughout. Further, in [7], the Potency result was “inactive”. For the same compound, the outcome in test [8] and in test [9] was inactive.
On to `O=c1[nH]cc(F)c(=O)[nH]1`, for which the Potency entry in test [1], in test [2], in test [3], in test [4], in test [5] and in [6] was “inactive” throughout. For the same compound, the Potency result in [7] was “inactive”. Further, the outcome in [8] and in test [9] was inactive.
For `Cn1c(=O)c2[nH]cnc2n(C)c1=O`, the Potency result in test [1], in test [2], in test [3], in test [4], in test [5] and in test [6] was “inactive” in each case. Also, in test [7], the Potency result is “inactive”. Moreover, the result in test [8] was inactive.
For the compound `O=c1c(O)c(-c2ccc(O)c(O)c2)oc2cc(O)cc(O)c12`, the Potency entry in [1], in test [2], in test [3], in test [5] and in test [6] was “inactive” throughout.
With `Fc1ccc([C@@H]2CCNC[C@H]2COc2ccc3c(c2)OCO3)cc1`, the Potency entry in test [1], in test [3], in test [5], in test [6] and in test [7] was “inactive” each time. For the same compound, the result in test [8] was inactive.
Regarding `CN(C)c1nc(N(C)C)nc(N(C)C)n1`, the Potency entry in test [1], in test [2], in [3], in test [4], in [5] and in test [6] was “inactive” throughout. For the same compound, the Potency result in test [7] is “inactive”. Also, the outcome in test [8] and in test [9] was inactive.
For `CNCCCC12CCC(c3ccccc31)c1ccccc12`, the Potency result in test [1], in test [2], in test [4], in test [5] and in test [6] was “inactive” each time. In addition, in test [3], the Potency was 20.9 µM (active). Besides, the result in [8] and in test [9] was inactive.
`NCCc1cnc[nH]1`: the Potency entry in [1], in test [2], in test [3], in [4], in test [5] and in test [6] was “inactive” throughout. For the same compound, the Potency result in [7] was “inactive”. Also, the result in [8] and in [9] was inactive.
Consider `Nc1c2c(nc3ccccc13)CCCC2`, for which the Potency result in test [1], in test [2], in test [3], in test [4], in test [5] and in test [6] was “inactive” throughout. Also, in test [7], the Potency result was “inactive”. Also, the result in test [8] and in test [9] was inactive.
As for `O=C(C1CCCCC1)N1CC(=O)N2CCc3ccccc3C2C1` (stereo unspecified), the Potency result in [1], in [2], in test [3], in [4], in [5] and in test [6] was “inactive” each time. The Potency result in test [7] was “inactive”. The outcome in [8] and in test [9] was inactive.
For the compound `NC(=O)OCC(COC(N)=O)c1ccccc1`, the Potency entry in test [1], in [2], in test [3], in test [4], in test [5] and in test [6] was “inactive” in each case. Moreover, in test [7], the Potency result was “inactive”. Moreover, the outcome in test [8] and in test [9] was inactive.
For `CCC1(c2ccccc2)C(=O)NCNC1=O`, the Potency result in [1], in [2], in test [3], in test [4], in test [5] and in [6] was “inactive” each time. In addition, the outcome in test [8] and in test [9] was inactive.
Consider `C[C@H]1c2cccc(O)c2C(O)=C2C(=O)[C@]3(O)C(O)=C(C(N)=O)C(=O)[C@@H](N(C)C)[C@@H]3[C@@H](O)[C@@H]21`, for which the Potency entry in test [1], in test [2], in test [3], in test [5], in [6] and in [7] was “inactive” in each case. Also, the outcome in test [8] and in [9] was inactive.
For the compound `Cn1cnc2c1c(=O)[nH]c(=O)n2C`, the Potency entry in test [1], in test [2], in [3], in test [4], in test [5] and in test [6] was “inactive” each time. In test [7], the Potency entry is “inactive”. In addition, the result in [8] and in [9] was inactive.
On to `CN1C2CCC1CC(OC(=O)C(CO)c1ccccc1)C2` (stereo unspecified), for which the Potency entry in [1], in test [2], in [3], in test [4], in test [5] and in [6] was “inactive” each time. For the same compound, the Potency entry in test [7] is “inactive”. Moreover, the result in test [8] and in test [9] was inactive.
`NC12CC3CC(CC(C3)C1)C2`: the Potency result in [1], in test [2], in test [3], in test [4], in test [5] and in test [6] was “inactive” throughout. Moreover, in [7], the Potency entry was “inactive”. For the same compound, the outcome in test [8] and in test [9] was inactive.
For the compound `COc1nc(C)nc(Cl)c1NC1=NCCN1`, the Potency entry in [1], in [2], in [3], in test [4], in test [5] and in test [6] was “inactive” throughout. In addition, in test [7], the Potency entry was “inactive”. Further, the outcome in test [8] and in test [9] was inactive.
As for `Cc1cc(C(C)(C)C)c(O)c(C)c1CC1=NCCN1`, the Potency result in test [1], in [2], in [3], in test [4], in [5] and in test [6] was “inactive” each time. In addition, the Potency entry in test [7] is “inactive”. For the same compound, the result in test [8] and in [9] was inactive.
For `CN1CCN(C2=Nc3cc(Cl)ccc3Nc3ccccc32)CC1`, the Potency entry in [1], in test [3], in test [4], in test [5], in [6] and in [7] was “inactive” throughout. In [2], the Potency is 10.4 µM (active). The outcome in test [8] and in test [9] was inactive.
As to `Cc1ccccc1N1C(=O)c2cc(S(N)(=O)=O)c(Cl)cc2NC1C` (stereo unspecified), the Potency entry in test [1], in [2], in [3], in [5], in test [6] and in test [7] was “inactive” throughout.
As for `O=C1c2c(O)ccc(O)c2C(=O)c2c(NCCNCCO)ccc(NCCNCCO)c21`, the Potency in [1] was 10.4 µM (active); in [3], 0.833 µM (active); in [4], 0.826 µM (active); in test [6], 658 nM (active) and 59.2 nM (active); in test [7] it was 2.96 µM (active) and 2.66 µM (active). Moreover, the Potency entry in [5] is “inactive”.
